B1: ENSMUSG00000022095.272|Fam160b2 (ssRNA)
RNA: GGGAGUUCUACAGUCCGACGAUCGCUUCGAUAUCCGCAUGCUAGAAUGAAUGUGAGUGUGUGUGUGUGUGUGUGUGAGAGAGAGAGAGAGAGAGAGAGAGCUGUGAGUACACAUGGGUGCUGGUGUGGGACAGGAGCAGAUCUUGGUGGAGUGGGUCUACACUUGAGAUUUGUACUCGUUUGAGAGGCUGGGCAAUACUCAAUGCACUUUGGCAUUUGCAUGGUGUCUUCACAACAGCACAGCAAUAAACAUUGUGAUUGUGUGGACAUGCUGACUCUCCCCAGUCUGCUUUUCUUUUCCCCACUCUUGCGGUCGCACUAGUGUGGAAUUCUCGGGUGUCAAGG
B2: ENSMUSG00000022095.269|Fam160b2 (ssRNA)
RNA: GGGAGUUCUACAGUCCGACGAUCGCUUCGAUAUCCGCAUGCUAAGAGAGAGAGCGAGCUAUGAAUGAAUGUGAGUGUGUGUGUGUGUGUGUGUGAGAGAGAGAGAGAGAGAGAGAGAGCUGUGAGUACACAUGGGUGCUGGUGUGGGACAGGAGCAGAUCUUGGUGGAGUGGGUCUACACUUGAGAUUUGUACUCGUUUGAGAGGCUGGGCAAUACUCAAUGCACUUUGGCAUUUGCAUGGUGUCUUCACAACAGCACAGCAAUAAACAUUGUGAUUGUGUGGACAUGCUGACUCUCCCCAGUCUCUUGCGGUCGCACUAGUGUGGAAUUCUCGGGUGUCAAGG
B3: ENSMUSG00000022095.269|Fam160b2|31:51;98:102;234:239 (ssRNA)
RNA: GGGAGUUCUACAGUCCGACGAUCGCUUCGAUAUCCGCAUGCUAAGAGAGAGAGCGAGCUAUGAAUGAAUGUGACACACACACACACACACACACAGAGAGAGAGAGAGAGAGAGAGAGCUGUGAGUACACAUGGGUGCUGCACACGGACAGGAGCAGAUCUUGGUGGAGUGGGUCUACACUUGAGAUUUGUACUCGUUUGAGAGGCUGGGCAAUACUCAAUGCACUUUGGCAUUUGCAUGGUGUCUUCACAACAGCACAGCAAUAAACAUUGUGAUACACACGACAUGCUGACUCUCCCCAGUCUCUUGCGGUCGCACUAGUGUGGAAUUCUCGGGUGUCAAGG
B4: ENSMUSG00000022095.268|Fam160b2|37:57;104:108;240:245 (ssRNA)
RNA: GGGAGUUCUACAGUCCGACGAUCGCUUCGAUAUCCGCAUGCUAAGAGAGAGAGAGAGAGCGAGCUAUGAAUGAAUGUGACACACACACACACACACACACAGAGAGAGAGAGAGAGAGAGAGAGCUGUGAGUACACAUGGGUGCUGCACACGGACAGGAGCAGAUCUUGGUGGAGUGGGUCUACACUUGAGAUUUGUACUCGUUUGAGAGGCUGGGCAAUACUCAAUGCACUUUGGCAUUUGCAUGGUGUCUUCACAACAGCACAGCAAUAAACAUUGUGAUACACACGACAUGCUGACUCUCCUCUUGCGGUCGCACUAGUGUGGAAUUCUCGGGUGUCAAGG
B5: ENSMUSG00000022095.266|Fam160b2|1:10;49:69;116:120;252:257 (ssRNA)
RNA: GGGAGUUCUACAGUCCGACGAUCGCUUCGAUAUCCGCAUGCUAACACACACACAGAGAGAGAGAGAGAGAGCGAGCUAUGAAUGAAUGUGACACACACACACACACACACACAGAGAGAGAGAGAGAGAGAGAGAGCUGUGAGUACACAUGGGUGCUGCACACGGACAGGAGCAGAUCUUGGUGGAGUGGGUCUACACUUGAGAUUUGUACUCGUUUGAGAGGCUGGGCAAUACUCAAUGCACUUUGGCAUUUGCAUGGUGUCUUCACAACAGCACAGCAAUAAACAUUGUGAUACACACGACCUCUUGCGGUCGCACUAGUGUGGAAUUCUCGGGUGUCAAGG
B6: ENSMUSG00000022095.270|Fam160b2|25:45;92:96;228:233 (ssRNA)
RNA: GGGAGUUCUACAGUCCGACGAUCGCUUCGAUAUCCGCAUGCUAAGAGCGAGCUAUGAAUGAAUGUGACACACACACACACACACACACAGAGAGAGAGAGAGAGAGAGAGAGCUGUGAGUACACAUGGGUGCUGCACACGGACAGGAGCAGAUCUUGGUGGAGUGGGUCUACACUUGAGAUUUGUACUCGUUUGAGAGGCUGGGCAAUACUCAAUGCACUUUGGCAUUUGCAUGGUGUCUUCACAACAGCACAGCAAUAAACAUUGUGAUACACACGACAUGCUGACUCUCCCCAGUCUGCUUCUCUUGCGGUCGCACUAGUGUGGAAUUCUCGGGUGUCAAGG
B7: ENSMUSG00000022095.272|Fam160b2|13:33;80:84;216:221 (ssRNA)
RNA: GGGAGUUCUACAGUCCGACGAUCGCUUCGAUAUCCGCAUGCUAGAAUGAAUGUGACACACACACACACACACACACAGAGAGAGAGAGAGAGAGAGAGAGCUGUGAGUACACAUGGGUGCUGCACACGGACAGGAGCAGAUCUUGGUGGAGUGGGUCUACACUUGAGAUUUGUACUCGUUUGAGAGGCUGGGCAAUACUCAAUGCACUUUGGCAUUUGCAUGGUGUCUUCACAACAGCACAGCAAUAAACAUUGUGAUACACACGACAUGCUGACUCUCCCCAGUCUGCUUUUCUUUUCCCCACUCUUGCGGUCGCACUAGUGUGGAAUUCUCGGGUGUCAAGG
B8: ENSMUSG00000022095.273|Fam160b2 (ssRNA)
RNA: GGGAGUUCUACAGUCCGACGAUCGCUUCGAUAUCCGCAUGCUAAUGUGAGUGUGUGUGUGUGUGUGUGUGAGAGAGAGAGAGAGAGAGAGAGAGCUGUGAGUACACAUGGGUGCUGGUGUGGGACAGGAGCAGAUCUUGGUGGAGUGGGUCUACACUUGAGAUUUGUACUCGUUUGAGAGGCUGGGCAAUACUCAAUGCACUUUGGCAUUUGCAUGGUGUCUUCACAACAGCACAGCAAUAAACAUUGUGAUUGUGUGGACAUGCUGACUCUCCCCAGUCUGCUUUUCUUUUCCCCAAGCUUUCUCUUGCGGUCGCACUAGUGUGGAAUUCUCGGGUGUCAAGG
B9: ENSMUSG00000022095.271|Fam160b2 (ssRNA)
RNA: GGGAGUUCUACAGUCCGACGAUCGCUUCGAUAUCCGCAUGCUAAGCUAUGAAUGAAUGUGAGUGUGUGUGUGUGUGUGUGUGAGAGAGAGAGAGAGAGAGAGAGAGCUGUGAGUACACAUGGGUGCUGGUGUGGGACAGGAGCAGAUCUUGGUGGAGUGGGUCUACACUUGAGAUUUGUACUCGUUUGAGAGGCUGGGCAAUACUCAAUGCACUUUGGCAUUUGCAUGGUGUCUUCACAACAGCACAGCAAUAAACAUUGUGAUUGUGUGGACAUGCUGACUCUCCCCAGUCUGCUUUUCUUUCUCUUGCGGUCGCACUAGUGUGGAAUUCUCGGGUGUCAAGG
B10: ENSMUSG00000022095.268|Fam160b2 (ssRNA)
RNA: GGGAGUUCUACAGUCCGACGAUCGCUUCGAUAUCCGCAUGCUAAGAGAGAGAGAGAGAGCGAGCUAUGAAUGAAUGUGAGUGUGUGUGUGUGUGUGUGUGAGAGAGAGAGAGAGAGAGAGAGAGCUGUGAGUACACAUGGGUGCUGGUGUGGGACAGGAGCAGAUCUUGGUGGAGUGGGUCUACACUUGAGAUUUGUACUCGUUUGAGAGGCUGGGCAAUACUCAAUGCACUUUGGCAUUUGCAUGGUGUCUUCACAACAGCACAGCAAUAAACAUUGUGAUUGUGUGGACAUGCUGACUCUCCUCUUGCGGUCGCACUAGUGUGGAAUUCUCGGGUGUCAAGG

The full ranking holds about 9,900 sequences; the median of “r (bound/input frequency ratio)” is about 0.7, and the highest 2% start at about 6.5. The sample holds the highest values, similar sequences and a random draw of the others, so the mix is not that of the screen.

Chain of TDP-43 (Q13148 whole entry): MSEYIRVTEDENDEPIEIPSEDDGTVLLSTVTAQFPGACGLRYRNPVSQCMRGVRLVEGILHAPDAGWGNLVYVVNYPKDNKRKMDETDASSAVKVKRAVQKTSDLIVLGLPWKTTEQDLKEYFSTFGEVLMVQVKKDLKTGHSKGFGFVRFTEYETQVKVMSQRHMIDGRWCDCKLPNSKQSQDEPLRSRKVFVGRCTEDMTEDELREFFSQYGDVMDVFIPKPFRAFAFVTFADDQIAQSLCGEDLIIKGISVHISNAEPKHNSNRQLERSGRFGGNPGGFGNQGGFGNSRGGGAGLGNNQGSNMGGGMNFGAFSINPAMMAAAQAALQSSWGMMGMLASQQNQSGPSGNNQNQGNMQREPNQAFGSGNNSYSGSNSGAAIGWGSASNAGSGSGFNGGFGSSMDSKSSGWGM

In the experiment the target is TDP-43 (Homo sapiens, UniProt Q13148 1-414). Briefly: RNA Bind-n-Seq with designed 260-mer pool; 25 mM Tris-HCl, 150 mM KCl, 3 mM MgCl2, BSA (printed 500 mg/mL), 20 units/mL SUPERase IN; pH not stated; 500 nM RNA pool, 1 h, 4 C; TDP-43 5, 50, 500 nM; high values mean tight binding. Conditions: protein: recombinant; tags: SBP (GST cleaved off with PreScission; pGEX-GST-SBP). An outline of the steps:
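Duplicate measurements used two independent batches of recombinant SBP-tagged TDP-43, which was captured on streptavidin beads at 5, 50 or 500 nM. The beads were incubated with 500 nM of an in vitro-transcribed 260-nt 3′ UTR oligo pool for 1 h at 4 °C in 25 mM Tris-HCl, 150 mM KCl, 3 mM MgCl2, BSA and SUPERase IN. After washing, biotin elution, reverse transcription, PCR amplification and sequencing, binding was expressed as R: each oligo's normalized read abundance in the bound sample over its abundance in input.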
As to B1, the binding signal was 5.79 R (bound/input frequency ratio). With B2, the binding signal is 7.25 R (bound/input frequency ratio).

For B3, the binding signal was 4.63 R (bound/input frequency ratio). B4: the binding signal is 6.08 R (bound/input frequency ratio). Then B5, with 4.83 R (bound/input frequency ratio); and B6, with 4.7 R (bound/input frequency ratio). The value for B7 was 4.46 R (bound/input frequency ratio); that for B8 was 5.83 R (bound/input frequency ratio). The value for B9 was 7.64 R (bound/input frequency ratio). As for B10, the binding signal was 6.67 R (bound/input frequency ratio).

(Values after publication PMC12864922, “TDP-43 directly inhibits mRNA accumulation in neurites through modulation of mRNA stability”.)
